Measurements as given in PubChem BioAssay AID720534 (National Center for Advancing Translational Sciences (NCATS), 2013).
Screen size: about 1,600 compounds; about 990 (62%) were called active. Inconclusive results (about 30%) are left out. The call rests on the fitted dose curve; in most records, active means well fitted inhibition curve with a large enough effect; inconclusive means small, poorly fitted or top-dose-only effect; inactive means no such curve, though single readings can be large or run the other way. So high a share suggests a set chosen from earlier hits. This excerpt belongs to a sample that is enriched for actives.

Assay: qHTS for Inhibitors of TGF-b: Confirmation of Cherry Picks; further: nearly all actives have a fitted effect of over 65% in size
Conditions: HepG2 CAGA-GFP TGF-b reporter, GFP fluorescence, 18 h; cells stimulated with TGF-beta, 500 pg/mL
Text: TGF-b is a main component in the TGF-b signaling pathway which plays diverse roles in cellular and development pathways. TGF-b is mediated through transcription factors called "Smads". Although the Smad-dependent pathway is the primary canonical TGF-b signaling mode, TGF-b1 can also activate alternative signaling pathways, including those involving MAPK (ERK, JNK and p38). This interaction may mediate or enhance Smad-dependent responses, or can exert Smad-independent effects. The complexity of this signaling cascade allows the TGF-b superfamily to perform unique, overlapping or redundant functions. We believe that targeting the TGF-beta pathway at the Smad-transcription factor level may eliminate the consequences of disrupting the entire pathway and offer specificity without affecting other signaling pathways. Smad3 is the primary transducer of TGF-b's signals and Smad3 regulates many functions attributed to TGF-b signaling. We hypothesize that Smad3 inhibitors will selectively eliminate Smad3-specific TGF-beta signals without undesired off-target effects. We aim to identify Smad3-small molecule antagonists using a quantitative high throughput screening (qHTS) approach. In this assay, hits identified from the primary screen were re-tested. MH087449NIH Chemical Genomics Center [NCGC] NIH Molecular Libraries Probe Centers Network [MLPCN] MLPCN Grant: MH087449 Assay Submitter (PI): Sushil Rane, National Institute of Diabetes and Kidney Diseases
Suspensions of trypsinized HEPG2 CAGA-GFP cells were dispensed into white, tissue culture-treated, solid 1536-well plates at 5uL/well (1000 cells/well final concentration) in DMEM medium supplemented with 1% FBS. Plates were incubated at 37 degrees C for 2 hours, after which 23 nL of compounds or DMSO were delivered to each well using a pin tool. One uL of recombinant TGF-beta in DMEM (1% FBS) was then dispensed (500 pg/mL final concentration), and plates were incubated at 37 degrees C for 18 hours. The plates were measured on an Acumen eX3 Explorer plate reader for GFP fluorescence (ex488/em500-530). GFP values were calculated by determining the mean GFP fluorescence of individual cells, and compiling these values for each well to determine a total well GFP signal. The %Activity was determined from the corrected fluorescence values. A titration of the known TGF-B inhibitor SB431542 was included to monitor plate performance, while unstimulated HEPG2 (-TGF-B) control wells were used to normalize %Activity of identified inhibitors; unstimulated wells corresponded to 100%Activity (full inhibition), while stimulated cell controls (+DMSO) were used to normalize 0%Activity (no inhibition). Concentration-response curves were fitted to the signals arising from the resulting fluorescence. The concentration-effect curves were then classified based on curve quality (r2), response magnitude and degree of measured activity, and compounds were subsequently categorized based on their curve class.
Potency means the concentration at half of the fitted maximal effect.

SMILES | Potency
O=Cc1cn(Cc2ccc(F)cc2Cl)c2ccccc12 | 9.2 µM (active)
CC[C@H]1CN2CCc3cc(OC)c(OC)cc3[C@@H]2C[C@@H]1C[C@H]1NCCc2cc(OC)c(OC)cc21 | 0.0231 µM (active)
COC(=O)C1=C(c2cc3ccccc3o2)C[C@@H]2CC[C@H]1N2C(=O)NC1CCCCC1 | 20.6 µM (active)
CCC(C)(O)C(=O)OC1C(=O)OC2CC3C(C)=CC(=O)C(O)C3(C)C3C4(O)OCC23C1C(C)C4O (stereo not given) | 0.291 µM (active)
CN(C(=O)c1cccc(NC(=O)Cc2cccc([N+](=O)[O-])c2)c1)C1CCCCC1 | 13 µM (active)
